Data reported in ChEMBL document CHEMBL5724796, “Tm Shift (DSF) assay results for EUbOPEN Chemogenomics Library” (2024).
Non-standard residues stand in square brackets, D forms with d. Residues, ends and D or L forms follow the SMILES beside them. *: point of attachment. Benzoyl(4-tBu) = CC(C)(C)c1ccc(C(=O)*)cc1; Lys(Et2) = CCN(CC)CCCC[C@H](N)C(=O)O

biological target: Glycogen synthase kinase-3 beta (Homo sapiens) (UniProt P49841); settings: Compound concentration 20.0 uM
Sequence (P49841 whole entry, looked up): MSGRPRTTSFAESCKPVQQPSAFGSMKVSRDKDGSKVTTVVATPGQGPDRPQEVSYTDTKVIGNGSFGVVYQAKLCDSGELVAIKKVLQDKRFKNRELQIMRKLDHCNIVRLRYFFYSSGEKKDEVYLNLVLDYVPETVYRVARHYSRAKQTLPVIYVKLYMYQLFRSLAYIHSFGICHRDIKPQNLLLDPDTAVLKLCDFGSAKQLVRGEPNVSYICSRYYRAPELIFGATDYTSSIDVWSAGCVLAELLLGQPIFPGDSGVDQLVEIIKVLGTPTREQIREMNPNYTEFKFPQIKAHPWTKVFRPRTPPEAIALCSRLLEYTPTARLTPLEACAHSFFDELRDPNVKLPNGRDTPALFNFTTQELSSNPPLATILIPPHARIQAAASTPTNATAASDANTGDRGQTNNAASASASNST

SMILES | ΔTm
O=C(CCCCCCNC(=O)c1cnc(N(c2ccccc2)c2ccccc2Cl)nc1)NO | -0.06 °C
O=C1Nc2ccccc2C2(CCN(CC(Cc3ccccc3)Nc3nc4ccc(F)cc4s3)CC2)N1 (centres undefined) | -1.4 °C
C[C@@H]1CN(Cc2ncccn2)C[C@H]1c1nc2c(cnn2C2CCOCC2)c(=O)[nH]1 | 0.32 °C
CNCCCN1c2ccccc2CCc2ccccc21 | -1.29 °C
O=C(NCc1ccc(Cl)cc1)C1CCN(S(=O)(=O)c2cc(Cl)cc(Cl)c2)CC1 | -1.43 °C
COCCOCCn1nc2c(c1C)-c1c(Cl)ccc3c1c(C)c(C(=O)O)n3CCCOc1cc(cc3c(F)c(Cl)ccc13)CCc1cc(nn1C)CSC2 | 0 °C
O=c1[nH][nH]c(=O)c2cc(OCc3ccccc3F)ccc12 | 1.24 °C
CCN(CC)CCCC[C@H](NC(=O)[C@H](CC(C)C)NC(=O)[C@H](C)NC(=O)[C@H](Cc1ccccc1)NC(=O)c1ccc(C(C)(C)C)cc1)C(=O)N[C@@H](CO)C(=O)OC ({Benzoyl(4-tBu)}-FAL[Lys(Et2)]S-OMe) | -1.01 °C
Cc1cc(-c2ccccc2)cc(C(=O)NNS(=O)(=O)c2ccccc2)c1F | -3.1 °C
COc1ccc([C@@H]2CNC(=O)C2)cc1OC1CCCC1 | -0.23 °C
CC(C)[C@@H]1NC(=O)[C@H](Cc2ccc(O)cc2)NC(=O)[C@@H](CC(=O)O)NC(=O)S[C@@H](C(=O)O)NC(=O)[C@H]([C@H](C)O)NC(=O)[C@H](Cc2ccc(O)cc2)NC(=O)[C@H](Cc2c[nH]c3ccccc23)NC(=O)[C@H](CCCNC(=N)N)NC(=O)[C@H](Cc2c[nH]c3ccccc23)NC(=O)[C@H](C)NC(=O)[C@H](CO)NC(=O)[C@H](CCCNC(=N)N)NC(=O)[C@H]([C@H](C)O)NC(=O)[C@H](CC(N)=O)NC(=O)[C@H](Cc2ccc(O)cc2)NC1=O | -0.36 °C
COc1cc(Nc2ncc(F)c(Nc3ccc4c(n3)N(COP(=O)(O)O)C(=O)C(C)(C)O4)n2)cc(OC)c1OC | -0.66 °C
COC(=O)[C@H]1[C@H]2C[C@@H]3c4[nH]c5cc(OC)ccc5c4CCN3C[C@H]2C[C@@H](OC(=O)c2cc(OC)c(OC)c(OC)c2)[C@@H]1OC | -0.54 °C
O=C(CCCCCCNC(=O)c1cnc(N(c2ccccc2)c2ccccc2)nc1)NO | -0.11 °C
CCC[C@@H]1CNCc2c1[nH]c(=O)c(C#N)c2N1CCC2(CC1)CC2 | 0.07 °C
Cc1ccc(F)c2cc(C(=O)N[C@@H]3CCC[C@H](N4CC[C@H](N(C)S(C)(=O)=O)C4)C3)[nH]c12 | -1.31 °C
NC(=O)c1cc(F)cc2c1C(=O)N(C1CCN(C3CCC(F)(F)CC3)CC1)C2 | -0.85 °C
CCCC[C@]1(CC)CS(=O)(=O)c2cc(CNC(CC(=O)O)CC(=O)O)c(OC)cc2[C@@H](c2ccccc2)N1 | -0.88 °C
C[C@@H](Oc1ccc(S(C)(=O)=O)cc1C(=O)N1C[C@@H]2C[C@]2(c2cc(C(F)(F)F)on2)C1)C(F)(F)F | -0.39 °C
CCN(CC)C(=O)/C(C#N)=C/c1cc(O)c(O)c([N+](=O)[O-])c1 | -0.28 °C

SMILES | ΔTm
Cc1cc(C)c(CNC(=O)c2cc(Cl)c3c(c2C)O[C@@](C)([C@H]2CC[C@H](N(C)C)CC2)O3)c(=O)[nH]1 | -0.76 °C
O=C(CCCCCCC(=O)Nc1ccc([C@H]2O[C@@H](CSc3nc(-c4ccccc4)c(-c4ccccc4)o3)C[C@@H](c3ccc(CO)cc3)O2)cc1)NO | 2.86 °C
Cc1ncc(Cl)cc1NCc1ccc(C(=O)N[C@@H](CC2CCCC2)C(=O)NC2CC2)s1 | 10.5 °C
COc1ccc(CC[C@H]2CCC[C@@H](CCc3ccc(OC)cc3)N2C[C@@H](O)CO)cc1 | -0.21 °C
C=C(C)[C@@H](CC=C(C)C)C[C@@]12C[C@@H](CC=C(C)C)C(C)(C)[C@@](CC=C(C)C)(C(=O)C(C(=O)c3ccc(O)c(O)c3)=C1O)C2=O | -0.68 °C
CNC(=O)c1cc(Nc2ccnc(Nc3ccc(CCNC(=O)OC(C)(C)C)cc3)n2)n[nH]1 | -1.3 °C
O=C(c1cc(Cc2n[nH]c(=O)c3ccccc23)ccc1F)N1CC(CNC2CC2)C1 | -0.61 °C
CCCCOc1c(OC)cc(C(=O)NCC2(N(C)C)CCOCC2)cc1OC | -1.71 °C
Cn1c(=O)cc(N2CCC[C@@H](N)C2)n(Cc2cc(F)ccc2C#N)c1=O | -0.59 °C
CCOCC1(COCC)CCC(c2n[nH]cc2CN(C)CCNC)CC1 | -1.08 °C
CCCNC(=O)[C@H]1O[C@@H]1C(=O)N[C@H](C(=O)N1CCC[C@H]1C(=O)O)[C@@H](C)CC | 0.22 °C
CCS(=O)(=O)N1CC(CC#N)(n2cc(-c3ncnc4[nH]ccc34)cn2)C1 | 3.43 °C
C[C@H]1CO[C@@H]2Cn3cc(C(=O)NCc4ccc(F)cc4F)c(=O)c(O)c3C(=O)N12 | -0.88 °C
CN(C)CCCNC(=O)c1ccc(-c2cc(O)c3ncccc3c2)cc1 | 0.54 °C
COC[C@H](NC(=O)c1ccn(S(C)(=O)=O)c1)C(=O)Nc1nc(-c2cccc(-c3ccn(C)n3)c2)cs1 | -3.25 °C
Cc1c(Nc2ccc(S(=O)(=O)N3CCN(C)CC3)cc2F)nc2ccc(-c3cnn(C4CC4)c3)cn2c1=O | 0.08 °C
COc1cc(C(=O)NCC2(N(C)C)CCCC2)cc(OC)c1OCc1ccccc1 | -0.01 °C
COc1ccc(-c2ccc(-c3cn(C(=O)N4CCCCC4c4ccccc4)nn3)cc2)cc1 (centres undefined) | -1.61 °C
OC[C@H]1O[C@@H](c2ccc(Cl)c(Cc3ccc(O[C@H]4CCOC4)cc3)c2)[C@H](O)[C@@H](O)[C@@H]1O | -0.36 °C
